Data as given in PubChem BioAssay (NCI).
About 79,000 compounds went through this panel and 15% of them were active in at least one assay; those are over-represented in the sample as a whole. Values without a mark were called inactive. Calls of active or inactive are those of the source. Cut-off read from the data, not from the text of the source: active = growth inhibition above about 70%; inactive = the rest.

Assay: NCI Yeast Anticancer Drug Screen. Data for the sgs1 mgt1 strain (AID 161);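 note: 0% = growth of cultures given vehicle only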
Details: S. cerevisiae sgs1 mgt1 strain, at 50.0 µM, active compounds read high
Procedure, shortened: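 Compounds are added to genetically altered yeast, and growth is compared with cultures given vehicle alone to give percent inhibition.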

| SMILES | growth inhibition |
| --- | --- |
| NNc1ncnc2cccc(Cl)c12 | 18.6% |
| COCCCC12C=C(OC)C(=O)C=C1OC(c1cc(OC)c(OC)c(OC)c1)C2C (stereo not given) | -36% |
| COc1ccc2c(c1)CC1c3[nH]c4ccccc4c3CCN1C2 (stereo not given) | 52.9% |
| Cc1ccc(NCC(O)CN2CCCC2)cc1 (stereo not given) | 12.5% |
| CC(=O)/C(C)=C\c1ccc(C(C)C)cc1 | -10.9% |
| O=C(CO)c1ccc(-c2ccccc2)cc1 | -19.1% |
| CCC(c1ccc(OC)cc1)c1cc2c(cc1OCCO)OCO2 (stereo not given) | 81.7% (active) |
| Cc1ccc(C(C)(CCC(=O)O)c2ccc(C)o2)o1 | 7.35% |
| COC(=O)c1cc(C(=O)OC)cc([N+](=O)[O-])c1 | 8.75% |
| Cc1ccc(S(=O)(=O)OCC(C)C(c2ccccc2)c2ccccc2)cc1 (stereo not given) | -4.55% |
| CC(C)C/C(CC(=O)CCC(=O)Nc1ccccc1[N+](=O)[O-])=N\NC(=O)c1cc2ccccc2cc1O | -11.8% |
| CC(C)C(=O)OC1CCCCC1Cc1ccccn1 (stereo not given) | 29.1% |
| CSc1ccc(NC(=O)Oc2ccc(NC(C)=O)cc2)cc1 | 6.05% |
| NNC(=O)Nc1ccccc1 | -0.5% |
| COCCNC(C)=O | 12% |
| O=C1c2ccccc2C(=O)N1/N=C\c1ccc(O)cc1 | 7.6% |
| c1ccc(CC[n+]2ccncc2)cc1 | -8.4% |
| CCCOC(=O)Nc1cccc(Cl)c1 | 13.6% |
| ClC(Cl)=C(c1ccccc1)c1ccccc1 | 36.5% |
| CCCCCCCCCCCCCCCCCC/C(CC)=N/Nc1ccc([N+](=O)[O-])cc1[N+](=O)[O-] | -12.2% |

| SMILES | growth inhibition |
| --- | --- |
| COC(=O)c1c(-c2ccc3c(c2)OCO3)cn(C)c1C | 24.6% |
| CC1=C(Br)C(=O)C(C(C)C)=CC1=O | -6.75% |
| CCCCC1(CC)COC2(CCCC2)OC1 | -11.6% |
| NC(=O)c1ccccc1NC(=O)C(=O)Cc1nc2ccccc2[nH]c1=O | 11.7% |
| Cc1c(C)c(C)c2cc3c(C)c(C)c(C)c(C)c3cc2c1C | -8.5% |
| COc1cccc(C(OC(=O)c2ccccc2)c2nncc3ccccc23)c1OC (stereo not given) | 9.6% |
| CC(=O)OCC(COC(C)=O)C(C)=O | -8.5% |
| CNCC1OC(OC)C2OC(C)(C)OC12 (stereo not given) | 8.15% |
| O=[N+]([O-])C1CCC(N=Nc2c(O)ccc3ccccc23)CC1 (stereo not given) | 4.65% |
| CCC(CO)N1CNC(=S)NC1 (stereo not given) | 4.85% |
| Cc1cc(N=Nc2ccccc2)c2cccnc2c1N | -7.5% |
| CCOC(=O)/C(C)=C(/O)C(=O)OCC | -22% |
| CCOC(=O)Nc1nc2ccccc2n1CN1CCOCC1 | -18.9% |
| CC(=O)CCCCO | 10.8% |
| CCCCCCCCCCCCCCCCS(=O)(=O)N/N=C/c1ccc2c(c1)OCO2 | 3.5% |
| CC(=O)n1[nH]c(=O)n(-c2ccc(Cl)cc2)c1=O | -30.1% |
| C=CCOc1cc2c(cc1C(C)c1ccc(OCC)c(C)c1)OCO2 (stereo not given) | -4.85% |
| CC(=O)N/N=C1\NN(C(C)=O)C2(S1)C(=O)Nc1ccccc12 (stereo not given) | 68.8% |
| NC(CCCCn1nnc2c(=O)[nH]cnc21)C(=O)O (stereo not given) | 6% |
| COCn1cnc2c(F)ncnc21 | -5.1% |
